Assay [1] is described as follows: HepG2 liver cancer cell viability effects, profiling panel, resazurin fluorescence, 24 h, PK04 Diversity Set (AID 1172). Further: test concentration not given here. The note with it: higher = more signal. For orientation: The colour change of resazurin is a common sign of viable cells or microbes.
The nature of assay [2]: basal S. cerevisiae growth modulation, no modifier, primary screen, OD600, strain BY4716, 24 h, basal condition (AID 1173). The note with it: OD600, 24 h, higher = more signal, called active from +8 up or from −8 down.
Assay [3] in a line: MM1S myeloma cell viability, profiling panel, resazurin fluorescence, basal, 24 h, PK04 Diversity Set (AID 1174). Further: test concentration not given here. The following applies: higher = more signal, called active from +8 up or from −8 down.
The target of assay [4] is Dihydroorotate dehydrogenase (quinone), mitochondrial (Plasmodium falciparum (isolate 3D7)) (UniProt Q08210). Nature of the assay: PfDHODH enzyme inhibitors, primary screen, biochemical, C-terminal His tag, absorbance 600 nm (AID 1175).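 Further: recombinant parasite enzyme with a five histidine tag at its C terminus; test concentration not given here.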 The note with it: DCIP absorbance 600 nm, higher = more signal, called active from +8 up or from −8 down.
Dihydroorotate dehydrogenase (quinone), mitochondrial (Plasmodium falciparum (isolate 3D7)), sequence (Q08210 whole entry, looked up): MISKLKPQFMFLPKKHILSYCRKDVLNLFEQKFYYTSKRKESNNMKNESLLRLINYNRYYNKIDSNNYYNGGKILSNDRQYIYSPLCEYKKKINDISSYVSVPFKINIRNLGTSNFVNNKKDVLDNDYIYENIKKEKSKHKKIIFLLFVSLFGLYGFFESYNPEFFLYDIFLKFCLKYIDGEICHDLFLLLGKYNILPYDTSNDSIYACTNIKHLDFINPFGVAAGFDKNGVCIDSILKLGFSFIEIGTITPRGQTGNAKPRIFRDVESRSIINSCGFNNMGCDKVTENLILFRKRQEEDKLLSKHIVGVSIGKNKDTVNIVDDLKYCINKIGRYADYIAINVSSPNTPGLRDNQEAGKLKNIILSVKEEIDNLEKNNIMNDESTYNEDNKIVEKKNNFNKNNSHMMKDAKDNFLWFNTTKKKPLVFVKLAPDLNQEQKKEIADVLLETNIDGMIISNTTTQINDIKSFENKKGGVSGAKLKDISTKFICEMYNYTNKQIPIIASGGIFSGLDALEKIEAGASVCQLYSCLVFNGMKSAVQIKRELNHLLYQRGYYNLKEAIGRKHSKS
Assay [5] in a line: P. aeruginosa biofilm formation inhibitors, primary screen, strain PAO1, LB-PBS medium, absorbance 600 nm (AID 1176). Further: test concentration not given here. The following applies: P. aeruginosa PAO1 growth/biofilm, A600, 12 h; higher = more signal.
Assay [6] in a line: S. cerevisiae RM11-1a growth modifiers, primary screen, strain RM11-1a, OD600, basal, 24 h (AID 1177).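 Further: cultures grown under basal conditions with no added stressor; test concentration not given here.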 The note with it: OD600, 24 h, higher = more signal, called active from +8 up or from −8 down.
Assay [7] in a line: E. coli acrAB mutant growth effects, primary screen, E. coli filamentation inducers, strain DRC39, OD650, 24 h (AID 1178).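 Further: growth measured as culture turbidity by optical density at 650 nm; test concentration not given here.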 The note with it: higher = more signal, called active from +8 up or from −8 down.
Assay [8] can be described thus: E. coli acrAB mutant growth effects, primary screen, E. coli filamentation inducers, strain DRC39, OD650, 48 h (AID 1179).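 Further: screen aims at cell division blockers that make cells filament.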 The note with it: E. coli DRC39 delta-acrAB growth, higher = more signal, called active from +8 up or from −8 down.
Assay [9] is described as follows: RPMI8226 myeloma cell viability, profiling panel, resazurin fluorescence, basal, 24 h, PK04 Diversity Set (AID 1180).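 Further: RPMI8826 multiple myeloma cell line at 5000 cells per well; test concentration not given here.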 The note with it: higher = more signal.
Assay [10] has as its target E3 ubiquitin-protein ligase XIAP (Homo sapiens) (UniProt P98170). Nature of the assay: XIAP binders, primary screen, biophysical, small-molecule microarray, fluorescence 635 nm (AID 1181).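 Further: score merges 667 nm emission and signal to noise over triplicate slides.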 The note with it: small-molecule microarray binding, higher = more signal.

These results are taken from PubChem BioAssay.

Calls of active or inactive are those of the source. Unless noted, how the calls were made is not given here.

E3 ubiquitin-protein ligase XIAP (Homo sapiens), sequence (P98170 whole entry, looked up): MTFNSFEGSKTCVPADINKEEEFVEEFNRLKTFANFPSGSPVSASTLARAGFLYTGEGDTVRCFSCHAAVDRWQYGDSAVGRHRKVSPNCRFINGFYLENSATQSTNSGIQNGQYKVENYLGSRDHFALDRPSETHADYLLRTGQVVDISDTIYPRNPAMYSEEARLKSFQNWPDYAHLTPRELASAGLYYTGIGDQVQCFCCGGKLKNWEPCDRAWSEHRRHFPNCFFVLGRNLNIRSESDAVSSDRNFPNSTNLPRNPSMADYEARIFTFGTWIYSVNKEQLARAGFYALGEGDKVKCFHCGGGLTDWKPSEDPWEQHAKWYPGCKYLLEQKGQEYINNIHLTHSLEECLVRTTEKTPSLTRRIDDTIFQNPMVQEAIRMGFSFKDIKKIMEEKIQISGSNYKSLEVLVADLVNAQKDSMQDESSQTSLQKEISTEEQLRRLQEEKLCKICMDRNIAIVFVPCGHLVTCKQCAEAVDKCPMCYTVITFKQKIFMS

On to `C=C(C(=O)CC[C@H](OC(C)=O)c1ccc(OCCO)cc1)C(C)C`, for which the z-score is 0.163 in [1]; -16.2 (active) in assay [2]; 0.192 (inactive) in assay [3]; -1.21 (inactive) in assay [5]; -21.4 (active) in assay [6]; -0.135 (inactive) in [7]. The z-score in [8] was 0.204 (inactive); in assay [9], -0.349. The composite z-score in assay [4] was -8.01 (active); in [10], -0.177.
In the case of `NC(=O)NCC#Cc1ccc2c(c1)[C@]1(C(=O)N2)[C@H](C(=O)N2CCCCCCC2)[C@H]2C(=O)O[C@H](c3ccccc3)[C@H](c3ccccc3)N2[C@@H]1c1ccc(OCCO)cc1`, the z-score in [1] was -0.3; in [2], 1.84 (inactive); in assay [3] it was -0.36 (inactive); in [5] it was 2.1 (inactive); in [6], 2.12 (inactive); in assay [7], 0.049 (inactive). Besides, the z-score in assay [8] was -0.318 (inactive); in assay [9], -0.831. Further, the composite z-score in assay [4] was 0.835 (inactive); in assay [10], 0.0368.
Consider `C=CCN1C(=O)[C@]2(O[C@H](CCO)[C@@H]([Si](C)(C)c3ccc(OC)cc3)[C@@H]2C)c2cc(NC(=O)[C@H](C)O)ccc21`, for which the z-score in assay [1] is -0.646; in [2], -0.151 (inactive); in assay [3] it was -1.43 (inactive); in assay [5], 0.0943 (inactive); in [6] it was 2.79 (inactive); in assay [7], -0.483 (inactive). The z-score in assay [8] was -0.955 (inactive); in assay [9], -2.8. Besides, the composite z-score in [4] is 0.235 (inactive); in [10], 0.0223.
`NCCCCCCNC(=O)[C@H]1C[C@H]2C(=O)NCC(=O)N2[C@H]1c1cccc(OCCO)c1`: the z-score in [1] was 0.583; in assay [2], -1.42 (inactive); in [3], 0.724 (inactive); in [5], -0.475 (inactive); in assay [6], -0.689 (inactive); in assay [7] it was 1.42 (inactive). Also, the values for the z-score in [8] and in assay [9] were 1.61 (inactive) and 1.08, respectively. Besides, the composite z-score in assay [4] is -0.42 (inactive); in [10] it was 0.0785.
With `O=C1C=CC(=O)[C@@H]2CC(COc3ccccc3)=C3[C@@H](CCc4ccccc4)OB(O)C[C@@H]3[C@H]12`, the z-score in [1] is -0.814; in [2], -6.89 (inactive); in [3], -0.971 (inactive); in assay [5], 0.212 (inactive); in [6], -0.234 (inactive); in [7], -0.569 (inactive). Besides, the z-score is -0.422 (inactive) in [8] and -0.664 in assay [9]. For the same compound, the composite z-score in assay [4] was -2.68 (inactive); in assay [10] it was 0.0767.
`C=CCNC(=O)[C@@H]1[C@H]2C(=O)O[C@H](c3ccccc3)[C@H](c3ccccc3)N2[C@H](c2ccc(O)cc2)[C@@]12C(=O)N(C(=O)OCCOC)c1ccccc12`: the z-score in [1] is 0.09; in assay [2], 0.57 (inactive); in [3], 0.177 (inactive); in assay [5], 0.817 (inactive); in assay [6], 1.01 (inactive); in assay [7], -0.233 (inactive). For the same compound, the values for the z-score in assay [8] and in assay [9] were -0.33 (inactive) and 0.209, respectively. Further, the composite z-score in [4] was -0.186 (inactive); in assay [10], -0.17.
As to `COCCOC(=O)N1C(=O)[C@@]2(c3cc(C#CCNC(N)=O)ccc31)[C@H](c1ccc(O)cc1)N1[C@H](c3ccccc3)[C@H](c3ccccc3)OC(=O)[C@H]1[C@@H]2C(=O)NC[C@H](O)c1ccccc1`, the z-score in assay [1] is -0.197; in assay [2], 0.947 (inactive); in assay [3] it was 0.302 (inactive); in assay [5] it was 0.69 (inactive); in [6] it was 1.23 (inactive); in assay [7] it was 0.248 (inactive). Moreover, the z-score in [8] was 0.193 (inactive); in [9], -0.949. The composite z-score was 0.924 (inactive) in [4] and -0.0807 in [10].
As to `C=CC(COC(C)=O)NS(=O)(=O)c1ccc(Br)cc1` (stereo not given), the z-score was -0.233 in assay [1]; -2.68 (inactive) in assay [2]; 0.364 (inactive) in assay [3]; 0.212 (inactive) in assay [5]; -0.406 (inactive) in assay [6]; -0.909 (inactive) in [7]. In addition, the z-score was -1.05 (inactive) in assay [8] and 0.404 in [9]. Besides, the results for the composite z-score in [4] and in assay [10] were -0.287 (inactive) and -0.338, respectively.
`O=C1O[C@@H](c2ccccc2)[C@@H](c2ccccc2)N2[C@@H](c3ccc(O)cc3)[C@]3(C(=O)Nc4ccc(C#CC5=CCCCC5)cc43)[C@@H](C(=O)O)[C@H]12`: the z-score was 1.46 in assay [1]; -4.6 (inactive) in assay [2]; 1.23 (inactive) in assay [3]; 2.85 (inactive) in assay [5]; -2.61 (inactive) in assay [6]; 0.661 (inactive) in assay [7]. In addition, the results for the z-score in [8] and in assay [9] were 1.32 (inactive) and 1.02, respectively. For the same compound, the composite z-score in [4] is -2.56 (inactive); in [10], 0.332.
For the compound `C=C(COC)/C(=C/C[C@H](OC(=O)c1ccncc1)c1cccc(OCCO)c1)c1cc(C(=O)OC)ccc1OC`, the z-score was 0.13 in [1]; -0.0964 (inactive) in assay [2]; 0.544 (inactive) in assay [3]; -0.21 (inactive) in [5]; -0.42 (inactive) in assay [6]; 0.629 (inactive) in assay [7]. Further, the figures for the z-score in [8] and in assay [9] were 0.237 (inactive) and 0.406, respectively. The composite z-score in [4] was -2.67 (inactive); in assay [10], -0.102.
On to `COc1cc(CO)ccc1OC(C)=O`, for which the z-score in assay [1] is -0.386; in assay [2], -0.277 (inactive); in assay [3], -0.779 (inactive); in assay [5] it was -0.248 (inactive); in assay [6] it was -1.18 (inactive); in [7], 0.35 (inactive). The z-score in assay [8] is 0.915 (inactive); in assay [9], -0.927. The composite z-score in assay [4] is -1.75 (inactive); in assay [10], -0.17.
Take `COCCOC(=O)N1C(=O)[C@@]2(c3ccccc31)[C@H](C(=O)NC[C@H](O)c1ccccc1)[C@H]1C(=O)O[C@H](c3ccccc3)[C@H](c3ccccc3)N1[C@@H]2c1ccc(OCCO)cc1`: the z-score is 1.09 in assay [1]; 1.42 (inactive) in assay [2]; -1.04 (inactive) in assay [3]; 2.36 (inactive) in [5]; 1.61 (inactive) in [6]; 0.649 (inactive) in assay [7]. In addition, the z-score was -0.559 (inactive) in [8] and -0.744 in assay [9]. Besides, the composite z-score in assay [4] is -0.0923 (inactive); in [10], -0.156.
